Data taken from the supplement of paper PMC7156485.

Experiments:
Conditions in all cases: concentration: 10 µM; 24 h
[1] = tested on: HCC1569; experiment: cell number relative to DMSO (% of DMSO); higher = more cells (less growth inhibition / toxicity)
Procedure, shortened: (§1)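 Compounds were applied at 10 µM for 24 h at 37 °C, in triplicate, to HCC1569 and TDF cells. The cells were then fixed and stained for H1.0, and nuclei were counterstained with DAPI. Nuclear H1.0 intensity or cell number is reported relative to the plate control as a percent, taking the median of replicates. Smoothing for positional effects was applied to HCC1569 values only.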

[2] = tested on: TDF; experiment: as above
Procedure, shortened: as §1

[3] = tested on: TDF; experiment: H1.0 immunofluorescence intensity relative to DMSO (% of DMSO); higher = stronger H1.0 induction, active = 120 or more
Procedure, shortened: as §1

[4] = tested on: HCC1569; experiment: H1.0 immunofluorescence intensity relative to DMSO (% of DMSO); higher = stronger H1.0 induction, active = 140 or more
Procedure, shortened: as §1
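For H1.0 immunofluorescence intensity relative to DMSO in this document: TDF is a line of transformed human dermal fibroblasts of mesenchymal origin.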
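For cell number relative to DMSO in this document: TDF denotes transformed human dermal fibroblasts of mesenchymal origin.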

SMILES | cell number [1] | cell number [2] | H1.0 immunofluorescence intensity [3] | H1.0 immunofluorescence intensity [4]
NC(Cc1cc(O)c(O)cc1O)C(=O)O (racemic) [6-Hydroxy-DL-DOPA] | 98.2 | 96.2 | 97 (inactive) | 93.8 (inactive)
CN(C)C(=O)Oc1cccc([N+](C)(C)C)c1.[Br-] [Neostigmine bromide] | 107 | 98.4 | 89.5 (inactive) | 89.4 (inactive)
CCCN1CC(CSC)CC2c3cccc4[nH]cc(c34)CC21.CS(=O)(=O)O (stereo unspecified) [Pergolide mesylate] | 95.8 | 102 | 93.3 (inactive) | 112 (inactive)
CCCN(CCC)C1CCc2c(F)ccc(O)c2C1.Cl (stereo not drawn) [S(-)-UH-301 hydrochloride] | 102 | 97.9 | 98.7 (inactive) | 96.3 (inactive)
CCCn1c(C)c(C(=O)c2cccc3ccccc23)c2ccccc21 | 99.3 | 88.2 | 96.2 (inactive) | 100 (inactive)
Cc1cccc(C)c1NC1=NCCCS1 [Xylazine] | 106 | 106 | 95.4 (inactive) | 106 (inactive)
CC(C)Oc1cccnc1N(C)C1CCN(Cc2ccccc2)CC1.O=C(O)C=CC(=O)O | 103 | 106 | 99 (inactive) | 112 (inactive)
CC1CCC2C(C)C3C(CC4C5CC=C6CC(OC7OC(CO)C(O)C(OC8OC(CO)C(O)C(O)C8O)C7OC7OC(C)C(O)C(O)C7O)CCC6(C)C5CCC43C)N2C1 (racemic) | 103 | 101 | 97.4 (inactive) | 86 (inactive)
Cc1ccccc1-n1c(Cn2cnc3c(N)ncnc32)nc2cccc(C)c2c1=O | 90.8 | 99.7 | 91.9 (inactive) | 102 (inactive)
